Laboratory results as given in PubChem BioAssay AID743320 (Broad Institute, 2014).
Potency and affinity values are given separately. Unmarked numbers belong to inactive results. A call without a number means that no potency is given here. The source made the active and inactive calls.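 How the source made its calls: active means signal drop whose fitted half-maximal potency is at most twice the top valid dose tested; inconclusive means flat curve inhibiting 30 to 70 percent, or a poor fit; inactive means the rest.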

Biological target: Endoplasmic reticulum aminopeptidase 2 (Homo sapiens) (UniProt Q6P179)
Test: ERAP2 aminopeptidase inhibitors, dose response, selectivity assay for selective ERAP1 modulator project, biochemical, fluorescence plate reader, cherry-picked, set 2 (AID 743320)

Chain of Endoplasmic reticulum aminopeptidase 2 (Homo sapiens) (Q6P179 whole entry, looked up): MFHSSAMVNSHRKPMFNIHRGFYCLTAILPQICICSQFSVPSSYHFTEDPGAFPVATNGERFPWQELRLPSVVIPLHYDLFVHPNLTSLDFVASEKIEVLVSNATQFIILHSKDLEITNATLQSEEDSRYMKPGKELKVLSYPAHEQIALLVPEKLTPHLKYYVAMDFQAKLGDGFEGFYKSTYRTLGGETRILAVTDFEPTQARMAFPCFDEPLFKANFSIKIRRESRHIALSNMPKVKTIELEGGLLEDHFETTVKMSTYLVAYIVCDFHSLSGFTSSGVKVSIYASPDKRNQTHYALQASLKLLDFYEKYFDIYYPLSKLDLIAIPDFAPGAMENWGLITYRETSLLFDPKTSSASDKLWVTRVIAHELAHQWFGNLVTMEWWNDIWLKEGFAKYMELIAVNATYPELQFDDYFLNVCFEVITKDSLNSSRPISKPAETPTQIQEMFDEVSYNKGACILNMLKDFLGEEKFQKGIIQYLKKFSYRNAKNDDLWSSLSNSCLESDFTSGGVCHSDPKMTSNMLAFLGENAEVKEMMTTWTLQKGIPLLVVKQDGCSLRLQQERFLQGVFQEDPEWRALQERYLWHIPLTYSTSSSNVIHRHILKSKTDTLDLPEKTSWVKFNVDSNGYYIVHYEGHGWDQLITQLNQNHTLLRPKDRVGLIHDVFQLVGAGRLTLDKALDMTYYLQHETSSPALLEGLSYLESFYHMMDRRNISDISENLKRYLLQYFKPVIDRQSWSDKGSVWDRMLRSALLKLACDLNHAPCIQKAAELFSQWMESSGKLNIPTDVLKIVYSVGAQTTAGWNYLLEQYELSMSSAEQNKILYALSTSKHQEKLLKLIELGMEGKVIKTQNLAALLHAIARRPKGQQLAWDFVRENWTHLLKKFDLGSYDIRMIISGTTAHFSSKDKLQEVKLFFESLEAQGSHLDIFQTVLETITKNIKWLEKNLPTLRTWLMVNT

## O=C(O)c1ccccc1NS(=O)(=O)c1cccc(-n2sc3ccccc3c2=O)c1
  outcome: inactive

## COc1ccc(CN(C)C[C@@H]2OCCCC[C@@H](C)Oc3ccc(NS(=O)(=O)c4c(C)noc4C)cc3C(=O)N([C@@H](C)CO)C[C@@H]2C)cc1
  outcome: inactive

## C[C@H]1CN([C@@H](C)CO)C(=O)c2cccc(NC(=O)Nc3ccc(C(F)(F)F)cc3)c2O[C@@H]1CN(C)CC1CC1
  outcome: inactive

## C[C@H]1CN([C@@H](C)CO)C(=O)c2cccc(NC(=O)Nc3ccc(C(F)(F)F)cc3)c2O[C@@H]1CN(C)C
  outcome: inactive

## COc1cccc(S(=O)(=O)N(C)C[C@@H]2Oc3ncccc3C(=O)N([C@H](C)CO)C[C@@H]2C)c1
  outcome: inactive

## C[C@@H]1CCCCO[C@@H](CN(C)CC2CC2)[C@@H](C)CN([C@H](C)CO)C(=O)c2cc(NS(=O)(=O)c3cccs3)ccc2O1
  outcome: inactive

## COc1ccc(C(=O)O)cc1S(=O)(=O)Nc1cc(C(F)(F)F)ccc1N1CCCCC1
  outcome: inactive

## C[C@@H]1CCCCO[C@@H](CN(C)CC2CC2)[C@@H](C)CN([C@H](C)CO)C(=O)c2cc(NS(=O)(=O)c3ccc(Cl)cc3)ccc2O1
  outcome: inactive

## COc1ccc(NC(=O)Nc2ccc3c(c2)C(=O)N([C@@H](C)CO)C[C@@H](C)[C@H](CN(C)Cc2ccc(C(=O)O)cc2)OCCCC[C@H](C)O3)cc1
  outcome: inactive

## COc1ccc(CN(C)C[C@@H]2OCCCC[C@@H](C)Oc3ccc(NS(=O)(=O)c4cccs4)cc3C(=O)N([C@@H](C)CO)C[C@H]2C)cc1
  outcome: inactive

## COc1cc2cc(C(=O)N3CCN(Cc4ccc5c(c4)OCO5)CC3)c(=O)oc2cc1OC
  outcome: inactive

## COc1ccc(CN(C)C[C@@H]2OCCCC[C@@H](C)Oc3ccc(NS(=O)(=O)c4cccs4)cc3C(=O)N([C@H](C)CO)C[C@@H]2C)cc1
  outcome: inactive

## CCCN(C)C[C@@H]1OCCCC[C@@H](C)Oc2ccc(NS(=O)(=O)c3ccc(C)cc3)cc2C(=O)N([C@@H](C)CO)C[C@@H]1C
  outcome: inactive

## C[C@H](CO)N1C[C@H](C)[C@H](CN(C)CC2CCCCC2)Oc2c(NC(=O)Nc3ccc4c(c3)OCO4)cccc2C1=O
  outcome: inactive

## Cc1c(O)ccc2c(CN3CCN(Cc4ccccc4)CC3)cc(=O)oc12
  outcome: inactive

## C[C@@H]1CCCCO[C@@H](CN(C)Cc2ccc(C(=O)O)cc2)[C@H](C)CN([C@@H](C)CO)C(=O)c2cc(NS(=O)(=O)c3ccc(Cl)cc3)ccc2O1
  outcome: inactive

## Cc1noc(C)c1NC(=O)N(C)C[C@@H]1Oc2c(NC(=O)Nc3ccc(F)cc3)cccc2C(=O)N([C@H](C)CO)C[C@@H]1C
  outcome: inactive

## O=C(CSc1cn[nH]n1)Nc1cccc(C(=O)O)c1
  outcome: inactive

## CCCNC(=O)C[C@@H]1CC[C@@H]2[C@H](COC[C@H](O)CN2C(=O)Nc2cccc(Cl)c2)O1
  outcome: inactive

## COc1ccc(CN(C)C[C@@H]2OCCCC[C@@H](C)Oc3ccc(NS(=O)(=O)c4cccs4)cc3C(=O)N([C@H](C)CO)C[C@H]2C)cc1
  outcome: inactive

## Cc1ccc(S(=O)(=O)Nc2ccc3c(c2)C(=O)N([C@@H](C)CO)C[C@H](C)[C@H](CN(C)C)OCCCC[C@@H](C)O3)cc1
  outcome: inactive

## COc1ccc(S(=O)(=O)Nc2ccc3c(c2)C(=O)N([C@@H](C)CO)C[C@H](C)[C@H](CN(C)C)OCCCC[C@@H](C)O3)cc1
  outcome: inactive

## C[C@@H]1CCCCO[C@@H](CN(C)CC2CCCCC2)[C@H](C)CN([C@@H](C)CO)C(=O)c2cc(NC(=O)Nc3ccccc3)ccc2O1
  outcome: inactive

## COC(=O)[C@H]1[C@H](CO)[C@H]2Cn3c(ccc(-c4ccncc4)c3=O)[C@H]2N1Cc1ccccc1F
  outcome: inactive

## C[C@@H]1CCCCO[C@@H](CN(C)Cc2ccccc2)[C@H](C)CN([C@H](C)CO)C(=O)c2cc(NS(=O)(=O)c3cccs3)ccc2O1
  outcome: inactive

## Cc1ccc2nc3c(cc(C(=O)NCc4ccccc4)c(=N)n3CCCn3ccnc3)c(=O)n2c1
  outcome: inactive

## COc1ccc(CN(C)C[C@H]2OCCCC[C@@H](C)Oc3ccc(NS(=O)(=O)c4cccs4)cc3C(=O)N([C@@H](C)CO)C[C@@H]2C)cc1
  outcome: inactive

## CCCN(C)C[C@@H]1OCCCC[C@@H](C)Oc2ccc(NS(=O)(=O)c3c(C)noc3C)cc2C(=O)N([C@H](C)CO)C[C@@H]1C
  outcome: inactive

## C[C@@H]1CCCCO[C@@H](CN(C)Cc2ccccc2)[C@@H](C)CN([C@H](C)CO)C(=O)c2cc(NS(=O)(=O)c3cccs3)ccc2O1
  outcome: inactive

## C[C@@H]1CCCCO[C@@H](CN(C)C(=O)CCC(F)(F)F)[C@@H](C)CN([C@@H](C)CO)C(=O)c2cc(NS(=O)(=O)c3ccccc3)ccc2O1
  activity change, negative = inhibition: 14.4% [at 2.6 µM]
